Assay outcomes (PubChem)
Rows were chosen to be rich in hits. Some 20% of all compounds tested hit in one or more screens of this group.
Pf growth 96h: Primary qHTS for delayed death inhibitors of the malarial parasite plastid, 96 hour incubation. P. falciparum luciferase reporter growth, 96 h. Potency, µM (top dose mostly 28.7 µM), for the others: top-dose activity change, negative = inhibition, hits mostly inhibitors. hit rate 6.9% among 320,000; also: potency is read from the fitted curve at half-maximal effect; % is scaled to controls: 0 for no effect and ±100 for the full control effect
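Infected RBCs, 2% Hct / 0.05% parasitemia final; luciferase-reporter P. falciparum; cpd 96 h, 37 C, 5% CO2; luciferase detection reagent; luminescence.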
Cycloheximide cs: Cycloheximide Counterscreen for Small Molecule Inhibitors of Shiga Toxin | cell reporter, cycloheximide protein synthesis inhibition counterscreen | max response, % | hit rate 12% among 300,000 | AID 2314, 2010; in the data active = max response mostly above about 13%, no sharp cut-off; inactive = mostly below about 14%; also: read at 38.3 µM for the half of the compounds with a filed dose; 0% is about no effect
HCMV antiviral: qHTS Assay for inhibitors of the human cytomegalovirus (HCMV) | hit rate 4.5% among 410,000 | HFF cells, HCMV-luciferase reporter, 72 h; hits give low values | AID 1259415, 2018 | activity change, negative = inhibition, % at 57.5 µM; in the data active = activity change below about -60%; inconclusive = no clear call, values can overlap the other calls; inactive = above about -39%; also: % is scaled to controls: 0 for no effect and ±100 for the full control effect
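Steps: HFFs plated, 16 h 37C; compounds added; HCMV-luciferase added to MOI 1 PFU/cell; 72 h 37C; OneGlo reagent, 5 min room temperature; luminescence read, normalized to controls.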
Shiga toxin inh: A qHTS for Small Molecule Inhibitors of Shiga Toxin; Vero cells, Shiga toxin protein synthesis inhibition reporter; inhibition, % at 38.7 µM; hit rate 9.2% among 290,000; AID 2315, 2010; in the data active = inhibition mostly above about 28%, no sharp cut-off; inactive = mostly below about 43%; also: 0% is about no effect
Pf growth 48h: Primary qHTS for delayed death inhibitors of the malarial parasite plastid, 48 hour incubation; P. falciparum luciferase growth in erythrocytes, 48 h; Potency, µM (top dose mostly 28.7 µM), for the others: at the top dose activity change, negative = inhibition, actives largely listed as inhibitors; hit rate 5.9% among 310,000; AID 504832, 2011; also: potency is read from the fitted curve at half-maximal effect; % is scaled to controls: 0 for no effect and ±100 for the full control effect
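Luciferase-expressing parasites in RBCs, 2% Hct / 0.1% parasitemia final; RPMI 1640 + 0.5% Albumax; 37 C, 5% CO2, one generation; luminescence read-out, lower signal = inhibition.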
Starred values were filed as active, the others as inactive; ? = inconclusive; · = not tested or not shown. Unless noted, calls follow the shape of the dose curve; as a rule, active = well fitted inhibition curve with a large enough effect; inconclusive = small, poorly fitted or top-dose-only effect, or another doubt; inactive = no such curve, though single readings can be large or run the other way.

SMILES | Pf growth 96h | Cycloheximide cs | HCMV antiviral | Shiga toxin inh | Pf growth 48h
Cc1ccc(C2CC(=O)n3nc(-c4ccc(F)cc4)nc3S2)cc1 (configuration not stated) | · | · | 9.4 | · | ·
Cc1ccc(NC(=O)CSc2nnc3ccccn23)cc1 | 2.7% | 14.9 | -38.5 | 72.1* | 59.6%
Fc1cccc(Cl)c1Cn1ncc2ccccc21 | 10.8% | 28.1* | -7.9 | 31.1* | 40.9%
O=S(=O)(c1ccc(Br)cc1)c1cnc2ccccc2n1 | 11.7µM* | 7.5 | ? | -6.2 | ?
O=C(NC(=S)Nc1ccccc1Br)C1CCCC1 | 11.8% | 37.8* | 95.1 | 143.2* | 3.0%
O=C1C2C(C(=O)N1/N=C/c1ccco1)C1C=CC2C12CC2 (configuration not stated) | 43.0% | 4.4 | 35.3 | 16.6 | 28.3%
COCCCOc1cc(NCc2ccccc2)c2ncn(C(C)C)c2c1 | · | · | -37.1 | · | ·
CC(C)(C)c1ccc(OCCCC(=O)N2CCOCC2)cc1 | -8.1% | 39.8* | 72.1 | 55.1* | 17.7%
COc1ccc(C(=O)/C=C/C(=O)N(CC(=O)NC2CCCCC2)CC2CCCO2)c(O)c1 (configuration not stated) | -13.6% | -6.7 | 55.8 | -13.8 | ?
COc1ccccc1N1CCN(C(=O)C(C)CS(=O)(=O)c2ccc3c(c2)NC(=O)CS3)CC1 (configuration not stated) | 45.4% | 8.4 | -20.3 | 11.7 | ?
COc1ccccc1C/C(N)=N/OC(=O)COc1cccc(C)c1C | ? | 14.9 | 3.0 | 1.8 | -0.7%
CCOC(=O)c1ccccc1NC(=O)Cn1c(=O)n(-c2cccc(C)c2)c(=O)c2c1c1cc(C)ccc1n2C | · | · | 33.3 | · | ·
Fc1ccc2nc(-c3ccccc3)ccc2c1 | · | · | 1.4 | · | ·
O=C(Nc1ccc(N2CCOCC2)cc1)c1ccccc1SCC(=O)N1CCCC1 | -12.3% | 7.9 | 41.2 | 104.2 | -1.6%
C=CCOc1c(Br)cc(CNc2ccc(NC(=O)C(C)C)c(OC)c2)cc1OC | 8.28µM* | -1.2 | -98.2* | -3.9 | ?
S=C(NCCCc1ccccc1)Nc1ccccc1 | -4.7% | 20.0* | -39.5 | 27.4 | ?
OC(CCN1CCCCC1)(c1ccccc1)c1ccccc1 | ? | -1.9 | -80.9* | -4.2 | ?
CC(C)CCc1noc(CN(C)CCC2CCOCC2)n1 | 6.6% | -1.5 | -19.2 | 5.5 | 7.1%
O=C(NCc1cccnc1)C1COc2ccccc2O1 (configuration not stated) | ? | -2.4 | -15.9 | -7.6 | -1.8%
Cc1cccc(NC(=O)/C(C#N)=C/c2cn(CC(=O)NCc3ccco3)c3ccccc23)c1C | ? | -2.9 | -82.3* | -11.0 | -15.1%
O=NNc1nc2ccccc2n1Cc1ccccc1 | 13.1µM* | -4.1 | -80.0* | 11.2 | ?
NNC(=S)NC1CCCCCCCCCCC1 | 10.4µM* | -3.9 | -25.0 | 5.4 | ?
COc1ccc(-c2coc3c(C(=O)Nc4cccc(NS(C)(=O)=O)c4)cccc23)c(C)c1 | · | · | -39.4 | · | ·
O=C(N[C@H]1CC1c1ccccc1)c1ccc([N+](=O)[O-])cc1 (some centres not stated) | 210.8% | 45.6* | ? | 111.7* | 92.1%
NC(=O)[C@H]1CC2(CC(c3cccc(NC(=O)COc4ccc(Cl)cc4)c3)=NO2)CN1C(=O)C(c1ccccc1)c1ccccc1 (some centres not stated) | ? | -1.0 | -17.1 | -6.7 | 13.1µM*
SMILES | Pf growth 96h | Cycloheximide cs | HCMV antiviral | Shiga toxin inh | Pf growth 48h
Cc1nc(C)c(-c2csc(Nc3ccc(O)cc3C)n2)s1 | ? | 0.7 | -33.0 | -6.8 | ?
Cc1c2ccncc2c(C)c2c1[nH]c1ccccc12 | 1.04µM* | 4.6 | · | 2.2 | 1.04µM*
COc1ccc(C(=O)NC(=S)NNC(=O)c2ccncc2)cc1Br | ? | · | -1.9 | · | 13.1µM*
COc1cc(-c2noc(C)c2C(=O)NCCc2cccs2)cc(OC)c1OC | · | · | 15.9 | · | ·
Cc1cc(NC(=O)c2cccc(Br)c2)no1 | · | · | 18.3 | · | ·
COc1ccc(/C=C/C2=CC(C)(C)NC(=S)N2)cc1OC | -24.4% | -3.3 | ? | -3.1 | ?
O=C(c1cnn(-c2cccc(F)c2)c1)c1ccccc1O | 141.6% | 24.3* | 65.7 | 100.1* | 68.6%
CC[n+]1ccc(/C=C/c2c[nH]c3ccccc23)cc1 | ? | -2.0 | -94.1* | 0.8 | 0.522µM*
Cc1ccc(OCC(=O)Nc2cccc(-c3nc4ccccc4s3)c2)cc1 | · | · | 64.1 | · | ·
COc1cccc(N2CCN(C(=O)c3cn(Cc4ccccc4)nc3-c3cccnc3)CC2)c1 | ? | · | -37.5 | · | ?
N#Cc1c(Cl)nsc1NC(=O)c1ccccc1 | 0.0% | 31.4* | -99.9* | 132.0* | ?
O=C(Nc1ccccc1)Nc1ncc([N+](=O)[O-])s1 | -63.6% | 35.0* | -98.2* | 76.8* | -61.0%
CC(=O)Nc1nc(-c2ccc3c(c2)CC(C)N3C(=O)C2CC2)c(C)s1 (configuration not stated) | -11.1% | 19.9* | -100.2* | 65.3* | -13.8%
Cn1c(SCc2ccc3c(c2)OCO3)nnc1-c1ccccc1 | 28.3% | 15.5* | 1.1 | 21.9* | 5.1%
O=C(N/N=C/c1cccnc1)c1ccccc1OCc1cccc(Br)c1 | -86.4% | -2.1 | ? | -21.6 | ?
CN(C1CCCCC1)S(=O)(=O)c1ccc(S(=O)(=O)N2CCCC2)cc1 | 1.65µM* | -4.2 | 10.5 | 18.9 | ?
Cc1ccc(SCc2cn3ccccc3n2)cc1 | 103.4% | 32.2* | ? | 66.4* | 138.8%
O=C(N/N=C/c1ccncc1)c1cc(Br)ccc1OCc1ccccc1 | 2.94µM* | 3.8 | -22.3 | -9.8 | ?
N#Cc1ccccc1OCC(=O)Nc1ccc2c(c1)OCCCO2 | 0.0% | 49.8* | 31.8 | 77.3* | 41.7%
O=C(NCC(=O)N1CCC2(CC1)NCCc1[nH]cnc12)c1ccccc1F | 3.8% | -2.4 | 29.8 | -2.1 | -0.3%
O=C(Nc1nnc(COc2ccc(Br)cc2)s1)c1ccco1 | 9.6% | -1.5 | -0.1 | -11.3 | 11.1%
CC(=O)c1ccc(NS(=O)(=O)c2cnc(N)nc2)cc1 | · | · | 10.8 | · | ·
Cc1ccccc1-c1noc(-c2ccc(O)cc2)n1 | 4.8% | 52.3* | -16.5 | 64.5* | 13.2%
Cc1ccc(NC(=O)C2CCC2)cc1S(=O)(=O)N1CCCCCC1 | ? | · | -30.7 | · | -34.6%
O=C(Nc1nc2c(Br)cccc2s1)C1CC1 | 53.4% | 18.2* | · | 11.3 | 34.3%
CN1C(=O)C2(c3ccccc31)N(C)CC(c1ccccn1)C21SC(=S)N(Cc2ccco2)C1=O (configuration not stated) | ? | 31.8* | ? | 27.3 | 9.28µM*
